# Experimental data: article PMC7862700, “An all-to-all approach to the identification of sequence-specific readers for epigenetic DNA modifications on cytosine”
# How the values were obtained:
# Test in all cases: DAPPL (digital affinity profiling via proximity ligation, sequencing); 10 mM Tris-HCl pH 7.5, 50 mM NaCl, 1 mM DTT, 4% glycerol, room temperature, 30 min; GST-TFs on glutathione beads, 16-mer random dsDNA library, 0.1% formaldehyde crosslink after washing; high values mean tight binding
# FEV = target: T1, FEV (Homo sapiens, UniProt Q99581 1-238); conditions: protein: recombinant; tags: N-terminal GST; dsDNA, one strand shown
# T1 sequence: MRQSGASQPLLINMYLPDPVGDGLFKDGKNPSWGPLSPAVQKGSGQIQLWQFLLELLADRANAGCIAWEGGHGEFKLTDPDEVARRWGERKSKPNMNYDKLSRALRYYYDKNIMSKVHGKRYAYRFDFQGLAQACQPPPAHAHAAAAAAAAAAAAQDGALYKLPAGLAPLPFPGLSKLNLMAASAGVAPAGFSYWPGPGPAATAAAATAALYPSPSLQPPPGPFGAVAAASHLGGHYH
# Summary of the method: (§1)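 Beads coated with glutathione captured GST-fused human transcription factors that had been expressed in yeast, and the factors were then given DNA barcodes and pooled with a tag-only sample. The pools were incubated with 200 nmole of a random double-stranded 16-mer DNA library in Tris/NaCl/DTT/glycerol buffer for 30 min at room temperature, washed, crosslinked with 0.1% formaldehyde and proximity-ligated with BsaI/T4 ligase at 37 °C for 1 h. PCR amplification and Illumina NextSeq500 sequencing came last. Binding signal is each hexamer's read frequency for a factor divided by its frequency for the tag-only sample.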
# ETV5 = ETV5 (Homo sapiens, UniProt P41161 1-510); conditions: protein: recombinant; tags: N-terminal GST; dsDNA, one strand shown
# Summary of the method: as §1
# HSF1 = HSF1 (Homo sapiens, UniProt Q00613 1-529); conditions: protein: recombinant; tags: N-terminal GST; chain copies: 3; dsDNA, one strand shown
# Summary of the method: as §1
# SPIC = target: T2, SPIC (Homo sapiens, UniProt Q8N5J4 1-248); conditions: protein: recombinant; tags: N-terminal GST; dsDNA, one strand shown
# T2 sequence: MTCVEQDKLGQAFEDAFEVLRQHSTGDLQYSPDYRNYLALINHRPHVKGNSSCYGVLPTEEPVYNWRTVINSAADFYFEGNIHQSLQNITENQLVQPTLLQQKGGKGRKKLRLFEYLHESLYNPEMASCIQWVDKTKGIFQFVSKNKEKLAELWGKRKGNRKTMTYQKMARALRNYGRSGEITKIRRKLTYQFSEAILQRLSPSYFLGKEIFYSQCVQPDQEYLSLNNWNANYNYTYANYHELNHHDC
# Summary of the method: as §1
# ELF4 = ELF4 (Homo sapiens, UniProt Q99607 1-663); conditions: protein: recombinant; tags: N-terminal GST; dsDNA, one strand shown
# Summary of the method: as §1
# ELK4 = target: T3, ELK4 (Homo sapiens, UniProt P28324-2 1-405); conditions: protein: recombinant; tags: N-terminal GST; dsDNA, one strand shown
# T3 sequence: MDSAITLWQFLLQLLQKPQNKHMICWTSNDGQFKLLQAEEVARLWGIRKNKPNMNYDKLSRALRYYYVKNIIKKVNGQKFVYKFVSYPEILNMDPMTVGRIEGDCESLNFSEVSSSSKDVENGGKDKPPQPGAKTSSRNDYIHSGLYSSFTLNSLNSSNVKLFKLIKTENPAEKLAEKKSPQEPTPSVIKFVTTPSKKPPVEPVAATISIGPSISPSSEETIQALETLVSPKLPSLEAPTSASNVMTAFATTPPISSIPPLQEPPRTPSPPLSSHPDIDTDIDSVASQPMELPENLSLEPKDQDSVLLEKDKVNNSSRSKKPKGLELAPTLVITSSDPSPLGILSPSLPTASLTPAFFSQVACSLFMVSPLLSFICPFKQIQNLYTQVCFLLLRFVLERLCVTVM
# Summary of the method: as §1
# ETV2 = target: T4, ETV2 (Homo sapiens, UniProt O00321 1-342); conditions: protein: recombinant; tags: N-terminal GST; dsDNA, one strand shown
# T4 sequence: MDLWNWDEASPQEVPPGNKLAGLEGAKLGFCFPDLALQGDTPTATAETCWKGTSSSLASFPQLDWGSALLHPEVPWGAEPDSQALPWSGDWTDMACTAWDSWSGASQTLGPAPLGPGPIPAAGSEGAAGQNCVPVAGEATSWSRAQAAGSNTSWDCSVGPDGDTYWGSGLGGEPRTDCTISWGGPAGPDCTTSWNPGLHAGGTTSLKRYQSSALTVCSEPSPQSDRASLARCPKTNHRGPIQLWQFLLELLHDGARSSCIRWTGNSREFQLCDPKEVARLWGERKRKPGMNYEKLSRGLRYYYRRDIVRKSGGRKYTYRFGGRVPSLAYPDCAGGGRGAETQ
# Summary of the method: as §1
# ELF3 = target: T5, ELF3 (Homo sapiens, UniProt P78545 1-371); conditions: protein: recombinant; tags: N-terminal GST; dsDNA, one strand shown
# T5 sequence: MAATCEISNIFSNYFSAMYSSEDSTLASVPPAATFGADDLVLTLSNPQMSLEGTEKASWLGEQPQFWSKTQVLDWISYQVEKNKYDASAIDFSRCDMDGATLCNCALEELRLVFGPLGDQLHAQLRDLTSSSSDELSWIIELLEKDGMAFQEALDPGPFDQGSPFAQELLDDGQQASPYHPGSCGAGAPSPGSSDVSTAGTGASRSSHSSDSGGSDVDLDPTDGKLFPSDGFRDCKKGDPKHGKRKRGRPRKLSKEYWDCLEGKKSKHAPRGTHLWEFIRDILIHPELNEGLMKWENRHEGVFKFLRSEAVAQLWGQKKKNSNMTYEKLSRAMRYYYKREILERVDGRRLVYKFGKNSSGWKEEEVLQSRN
# Summary of the method: as §1
# CRX = CRX (Homo sapiens, UniProt O43186 1-299); conditions: protein: recombinant; tags: N-terminal GST; dsDNA, one strand shown
# Summary of the method: as §1
# ETV1 = ETV1 (Homo sapiens, UniProt P50549 1-477); conditions: protein: recombinant; tags: N-terminal GST; dsDNA, one strand shown
# Summary of the method: as §1
# ERF = target: T6, ERF (Homo sapiens, UniProt P50548 1-548); conditions: protein: recombinant; tags: N-terminal GST; dsDNA, one strand shown
# T6 sequence: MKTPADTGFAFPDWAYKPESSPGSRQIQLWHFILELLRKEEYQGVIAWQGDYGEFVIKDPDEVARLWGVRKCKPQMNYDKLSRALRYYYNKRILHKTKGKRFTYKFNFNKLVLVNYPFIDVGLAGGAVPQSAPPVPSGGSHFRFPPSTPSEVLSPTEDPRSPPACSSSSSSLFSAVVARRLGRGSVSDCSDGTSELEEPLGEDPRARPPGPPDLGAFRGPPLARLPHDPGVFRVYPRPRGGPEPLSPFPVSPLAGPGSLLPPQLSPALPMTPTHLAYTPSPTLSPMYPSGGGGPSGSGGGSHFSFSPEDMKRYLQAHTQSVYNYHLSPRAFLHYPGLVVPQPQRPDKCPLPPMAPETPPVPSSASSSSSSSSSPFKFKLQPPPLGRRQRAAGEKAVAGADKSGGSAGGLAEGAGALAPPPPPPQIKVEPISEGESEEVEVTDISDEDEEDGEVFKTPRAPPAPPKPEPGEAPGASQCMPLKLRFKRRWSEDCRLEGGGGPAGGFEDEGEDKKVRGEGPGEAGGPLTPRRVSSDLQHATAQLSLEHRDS
# Summary of the method: as §1
# ETV3L = target: T7, ETV3L (Homo sapiens, UniProt Q6ZN32 1-361); conditions: protein: recombinant; tags: N-terminal GST; dsDNA, one strand shown
# T7 sequence: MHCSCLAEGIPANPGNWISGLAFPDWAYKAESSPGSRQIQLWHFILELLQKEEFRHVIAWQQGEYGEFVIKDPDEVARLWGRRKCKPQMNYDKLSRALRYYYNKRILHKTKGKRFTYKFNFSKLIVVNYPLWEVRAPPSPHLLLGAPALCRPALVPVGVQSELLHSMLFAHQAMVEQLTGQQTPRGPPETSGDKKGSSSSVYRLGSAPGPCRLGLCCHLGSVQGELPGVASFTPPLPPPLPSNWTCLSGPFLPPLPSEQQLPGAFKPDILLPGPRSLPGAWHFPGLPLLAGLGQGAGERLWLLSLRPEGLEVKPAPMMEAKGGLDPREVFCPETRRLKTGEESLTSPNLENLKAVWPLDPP
# Summary of the method: as §1
# ETS2 = target: T8, ETS2 (Homo sapiens, UniProt P15036 1-469); conditions: protein: recombinant; tags: N-terminal GST; dsDNA, one strand shown
# T8 sequence: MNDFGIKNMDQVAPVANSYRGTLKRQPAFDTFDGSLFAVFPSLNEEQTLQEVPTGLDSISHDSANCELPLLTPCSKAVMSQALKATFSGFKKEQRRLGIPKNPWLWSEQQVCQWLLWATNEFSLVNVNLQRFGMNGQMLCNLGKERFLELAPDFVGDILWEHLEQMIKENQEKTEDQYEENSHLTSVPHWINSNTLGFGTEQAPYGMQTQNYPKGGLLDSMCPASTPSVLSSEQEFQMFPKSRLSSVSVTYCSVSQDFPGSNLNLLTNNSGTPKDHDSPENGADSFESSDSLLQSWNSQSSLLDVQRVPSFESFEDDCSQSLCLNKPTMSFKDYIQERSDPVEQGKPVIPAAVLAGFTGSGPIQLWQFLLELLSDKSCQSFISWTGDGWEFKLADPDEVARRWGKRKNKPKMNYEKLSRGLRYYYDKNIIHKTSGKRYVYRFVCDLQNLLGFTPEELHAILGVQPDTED
# Summary of the method: as §1
# SPDEF = target: T9, SPDEF (Homo sapiens, UniProt O95238 1-335); conditions: protein: recombinant; tags: N-terminal GST; dsDNA, one strand shown
# T9 sequence: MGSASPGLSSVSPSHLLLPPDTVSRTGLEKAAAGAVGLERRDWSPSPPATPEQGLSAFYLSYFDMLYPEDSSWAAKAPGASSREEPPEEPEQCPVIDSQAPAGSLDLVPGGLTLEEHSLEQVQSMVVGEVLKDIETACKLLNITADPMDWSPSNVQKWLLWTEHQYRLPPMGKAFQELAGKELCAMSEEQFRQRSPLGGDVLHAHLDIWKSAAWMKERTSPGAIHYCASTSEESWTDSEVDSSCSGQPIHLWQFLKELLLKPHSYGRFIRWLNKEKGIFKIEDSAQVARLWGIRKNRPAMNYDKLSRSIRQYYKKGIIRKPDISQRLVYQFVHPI
# Summary of the method: as §1
# ETV7 = target: T10, ETV7 (Homo sapiens, UniProt Q9Y603 1-341); conditions: protein: recombinant; tags: N-terminal GST; dsDNA, one strand shown
# T10 sequence: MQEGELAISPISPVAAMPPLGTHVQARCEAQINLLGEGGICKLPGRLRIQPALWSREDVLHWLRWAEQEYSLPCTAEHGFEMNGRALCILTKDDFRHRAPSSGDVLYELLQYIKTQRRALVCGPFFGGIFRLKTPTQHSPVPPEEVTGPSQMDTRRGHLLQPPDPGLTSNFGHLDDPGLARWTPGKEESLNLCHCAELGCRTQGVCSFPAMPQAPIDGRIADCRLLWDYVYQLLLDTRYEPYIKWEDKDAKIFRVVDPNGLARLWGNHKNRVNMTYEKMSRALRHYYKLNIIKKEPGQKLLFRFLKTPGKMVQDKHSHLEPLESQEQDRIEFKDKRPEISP
# Summary of the method: as §1
# ELF5 = target: T11, ELF5 (Homo sapiens, UniProt Q9UKW6-2 1-255); conditions: protein: recombinant; tags: N-terminal GST; dsDNA, one strand shown
# T11 sequence: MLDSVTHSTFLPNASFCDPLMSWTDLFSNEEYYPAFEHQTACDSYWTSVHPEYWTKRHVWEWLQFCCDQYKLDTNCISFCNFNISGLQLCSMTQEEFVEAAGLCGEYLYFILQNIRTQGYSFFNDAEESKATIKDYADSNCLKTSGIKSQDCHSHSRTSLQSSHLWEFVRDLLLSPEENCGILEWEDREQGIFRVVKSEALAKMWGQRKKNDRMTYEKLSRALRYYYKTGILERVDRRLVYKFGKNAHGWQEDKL
# Summary of the method: as §1
# ETV3 = target: T12, ETV3 (Homo sapiens, UniProt P41162-2 1-143); conditions: protein: recombinant; tags: N-terminal GST; dsDNA, one strand shown
# T12 sequence: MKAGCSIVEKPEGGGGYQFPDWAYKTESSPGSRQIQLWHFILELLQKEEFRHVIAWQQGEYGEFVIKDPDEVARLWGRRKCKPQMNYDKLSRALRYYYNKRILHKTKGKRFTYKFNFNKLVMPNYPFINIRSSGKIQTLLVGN
# Summary of the method: as §1
# ETV6 = ETV6 (Homo sapiens, UniProt P41212 1-452); conditions: protein: recombinant; tags: N-terminal GST; dsDNA, one strand shown
# Summary of the method: as §1
# Chain of ETV5 (P41161 whole entry): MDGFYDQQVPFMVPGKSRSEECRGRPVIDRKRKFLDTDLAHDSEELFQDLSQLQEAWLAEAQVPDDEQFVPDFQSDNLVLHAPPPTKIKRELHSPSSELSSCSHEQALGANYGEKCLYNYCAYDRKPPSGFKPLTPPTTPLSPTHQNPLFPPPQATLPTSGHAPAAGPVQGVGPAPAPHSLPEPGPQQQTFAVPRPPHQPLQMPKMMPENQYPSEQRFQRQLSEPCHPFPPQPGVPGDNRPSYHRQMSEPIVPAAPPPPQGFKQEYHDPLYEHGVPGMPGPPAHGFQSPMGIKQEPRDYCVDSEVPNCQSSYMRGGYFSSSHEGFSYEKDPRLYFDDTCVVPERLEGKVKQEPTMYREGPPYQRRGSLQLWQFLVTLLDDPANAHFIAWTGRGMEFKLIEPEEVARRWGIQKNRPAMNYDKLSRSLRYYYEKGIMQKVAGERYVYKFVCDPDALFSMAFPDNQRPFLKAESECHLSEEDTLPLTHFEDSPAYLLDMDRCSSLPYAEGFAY
# Chain of CRX (O43186 whole entry): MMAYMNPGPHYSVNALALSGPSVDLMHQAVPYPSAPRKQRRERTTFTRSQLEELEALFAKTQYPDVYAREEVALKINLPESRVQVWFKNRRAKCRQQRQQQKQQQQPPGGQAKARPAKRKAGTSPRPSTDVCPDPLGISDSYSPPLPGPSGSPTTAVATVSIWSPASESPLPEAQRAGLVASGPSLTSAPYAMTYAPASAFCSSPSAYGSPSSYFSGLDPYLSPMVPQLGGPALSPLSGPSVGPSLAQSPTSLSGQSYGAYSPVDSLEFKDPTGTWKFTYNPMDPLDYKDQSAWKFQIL
# Chain of ETV6 (P41212 whole entry): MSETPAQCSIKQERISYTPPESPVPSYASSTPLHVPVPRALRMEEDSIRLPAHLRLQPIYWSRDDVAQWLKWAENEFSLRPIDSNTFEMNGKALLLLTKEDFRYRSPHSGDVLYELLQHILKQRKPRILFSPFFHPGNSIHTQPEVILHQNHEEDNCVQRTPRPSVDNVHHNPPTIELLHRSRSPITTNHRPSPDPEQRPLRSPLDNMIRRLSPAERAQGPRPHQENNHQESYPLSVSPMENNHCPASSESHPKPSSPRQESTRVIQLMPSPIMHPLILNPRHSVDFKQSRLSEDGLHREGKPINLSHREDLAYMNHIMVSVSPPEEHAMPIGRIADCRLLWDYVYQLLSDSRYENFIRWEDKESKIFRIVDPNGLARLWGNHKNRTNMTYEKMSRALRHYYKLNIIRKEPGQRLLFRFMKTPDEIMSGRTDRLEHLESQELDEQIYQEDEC
# Chain of HSF1 (Q00613 whole entry): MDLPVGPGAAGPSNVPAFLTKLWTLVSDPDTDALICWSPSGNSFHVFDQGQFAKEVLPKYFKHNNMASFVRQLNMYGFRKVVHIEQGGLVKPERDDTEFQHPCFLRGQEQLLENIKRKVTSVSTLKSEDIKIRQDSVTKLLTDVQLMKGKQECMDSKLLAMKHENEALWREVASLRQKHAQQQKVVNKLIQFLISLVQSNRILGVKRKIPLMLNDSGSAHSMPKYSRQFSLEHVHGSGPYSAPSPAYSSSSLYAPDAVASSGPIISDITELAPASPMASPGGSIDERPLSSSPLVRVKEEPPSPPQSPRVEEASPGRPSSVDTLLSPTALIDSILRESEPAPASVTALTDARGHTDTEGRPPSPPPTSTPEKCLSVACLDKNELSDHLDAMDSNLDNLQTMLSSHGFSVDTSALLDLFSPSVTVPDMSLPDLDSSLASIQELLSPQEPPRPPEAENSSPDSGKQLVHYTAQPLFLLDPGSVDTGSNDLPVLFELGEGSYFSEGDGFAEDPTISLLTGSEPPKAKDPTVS
# Chain of ETV1 (P50549 whole entry): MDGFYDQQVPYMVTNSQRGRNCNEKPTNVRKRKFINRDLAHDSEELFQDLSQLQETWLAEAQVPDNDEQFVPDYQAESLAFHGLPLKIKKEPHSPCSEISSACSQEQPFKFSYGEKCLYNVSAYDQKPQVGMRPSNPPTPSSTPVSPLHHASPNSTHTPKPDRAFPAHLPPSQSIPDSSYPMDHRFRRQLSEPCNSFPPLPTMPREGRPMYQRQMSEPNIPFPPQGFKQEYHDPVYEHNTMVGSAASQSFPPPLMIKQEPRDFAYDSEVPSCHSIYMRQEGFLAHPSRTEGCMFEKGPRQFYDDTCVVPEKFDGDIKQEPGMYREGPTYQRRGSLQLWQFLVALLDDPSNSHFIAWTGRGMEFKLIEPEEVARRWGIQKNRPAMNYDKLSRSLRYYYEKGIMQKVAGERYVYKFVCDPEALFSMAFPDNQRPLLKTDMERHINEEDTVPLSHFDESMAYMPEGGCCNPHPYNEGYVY
# Chain of ELF4 (Q99607 whole entry): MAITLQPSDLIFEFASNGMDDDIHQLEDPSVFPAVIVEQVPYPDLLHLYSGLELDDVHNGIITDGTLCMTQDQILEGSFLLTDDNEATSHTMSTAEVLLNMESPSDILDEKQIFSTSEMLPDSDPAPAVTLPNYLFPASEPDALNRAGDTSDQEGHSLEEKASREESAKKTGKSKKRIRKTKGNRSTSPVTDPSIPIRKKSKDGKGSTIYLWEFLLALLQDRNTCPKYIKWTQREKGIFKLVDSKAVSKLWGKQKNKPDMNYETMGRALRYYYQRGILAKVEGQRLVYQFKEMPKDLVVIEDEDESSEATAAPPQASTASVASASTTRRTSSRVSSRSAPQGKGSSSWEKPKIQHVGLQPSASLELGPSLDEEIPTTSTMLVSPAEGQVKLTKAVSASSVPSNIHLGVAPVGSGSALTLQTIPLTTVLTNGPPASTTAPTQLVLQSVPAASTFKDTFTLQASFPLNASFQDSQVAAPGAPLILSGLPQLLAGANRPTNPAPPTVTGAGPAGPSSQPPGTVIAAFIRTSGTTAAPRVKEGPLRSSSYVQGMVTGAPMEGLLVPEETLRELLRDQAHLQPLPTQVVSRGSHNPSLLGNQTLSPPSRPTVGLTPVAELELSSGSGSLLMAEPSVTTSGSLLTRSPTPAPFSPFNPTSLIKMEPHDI
sequence,measurement,setting,value
ATGACC,binding signal,FEV,"1.63 fold enrichment (6-mer frequency, TF over GST control)"
same,binding signal,ETV5,"1.54 fold enrichment (6-mer frequency, TF over GST control)"
same,binding signal,HSF1,"1.42 fold enrichment (6-mer frequency, TF over GST control)"
same,binding signal,SPIC,"1.38 fold enrichment (6-mer frequency, TF over GST control)"
same,binding signal,ELF4,"1.66 fold enrichment (6-mer frequency, TF over GST control)"
same,binding signal,ELK4,"1.54 fold enrichment (6-mer frequency, TF over GST control)"
same,binding signal,ETV2,"1.76 fold enrichment (6-mer frequency, TF over GST control)"
same,binding signal,ELF3,"1.63 fold enrichment (6-mer frequency, TF over GST control)"
same,binding signal,CRX,"1.31 fold enrichment (6-mer frequency, TF over GST control)"
same,binding signal,ETV1,"1.62 fold enrichment (6-mer frequency, TF over GST control)"
same,binding signal,ERF,"1.42 fold enrichment (6-mer frequency, TF over GST control)"
same,binding signal,ETV3L,"1.51 fold enrichment (6-mer frequency, TF over GST control)"
same,binding signal,ETS2,"1.66 fold enrichment (6-mer frequency, TF over GST control)"
same,binding signal,SPDEF,"1.59 fold enrichment (6-mer frequency, TF over GST control)"
same,binding signal,ETV7,"1.51 fold enrichment (6-mer frequency, TF over GST control)"
same,binding signal,ELF5,"1.56 fold enrichment (6-mer frequency, TF over GST control)"
same,binding signal,ETV3,"1.47 fold enrichment (6-mer frequency, TF over GST control)"
same,binding signal,ETV6,"1.53 fold enrichment (6-mer frequency, TF over GST control)"
